Measurements from PubChem BioAssay (NCATS).
Records with an inconclusive call do not appear. A call without a number means that no potency is given here. Calls of active or inactive are those of the source. The call rests on the fitted dose curve; in most records, active means well fitted curve in the direction sought with a large enough effect; inconclusive means small, poorly fitted or top-dose-only effect, or another doubt; inactive means no such curve, though single readings can be large; an effect the other way counts as inactive or inconclusive.

Columns and labels:
[1] = target: Aldehyde dehydrogenase, mitochondrial (Homo sapiens) (UniProt P05091); test: qHTS for Inhibitors of the Aldehyde Dehydrogenase Family (ALDH2) Primary screen (AID 2061308); further: nearly all actives have a fitted effect of over 55% in size
[2] = target: Retinaldehyde dehydrogenase 3 (Homo sapiens) (UniProt P47895); test: qHTS for Inhibitors of the Aldehyde Dehydrogenase Family (ALDH1A3) Primary screen (AID 2061315)

For `COc1ccc(C2Nc3ccccc3C(=O)N2Cc2ccc(C)o2)cc1COc1c(C)cccc1C` (stereo not drawn), the Potency [1] was “inactive” and the Potency [2] was “inactive”.
With `CC(=O)c1ccc(-c2csc3ncnc(Sc4nnnn4C)c23)cc1` the Potency [1] was “inactive” and the Potency [2] was “inactive”.
With `O=C(Nc1ccc(Br)c(Br)c1)Nc1nnc(-c2cccnc2)s1` the Potency [1] was “inactive” and the Potency [2] was “inactive”.
`COc1ccc(NS(=O)(=O)c2ccc3c(c2)CCC(=O)N3)cc1` was tested, and the Potency [1] was “inactive” and the Potency [2] was “inactive”.
`COCCN(CCOC)c1nc(C)nc2c1nc(-c1ccccc1)n2CCCN(C)C` was tested, and the Potency [1] was “inactive” and the Potency [2] was “inactive”.
For `c1nc(NCc2ccoc2)c2cc(-c3ccc4c(c3)OCO4)ccc2n1`, the Potency [1] was “inactive” and the Potency [2] was “inactive”.
With `O=C(Nc1ccc(N2CCOCC2)c(C(F)(F)F)c1)Nc1nnc(-c2ccncc2)s1` the Potency [1] was “inactive” and the Potency [2] was “inactive”.
`O=C(CNC(=O)c1ccc(Cl)cc1Cl)OC(C(=O)Nc1cc(C(F)(F)F)ccc1Cl)c1ccccc1` (stereo not drawn) was tested, and the Potency [1] was “inactive” and the Potency [2] was “inactive”.
For `CCOc1ccc(CCNC(=O)c2cc3sccc3n2Cc2ccccc2)cc1OCC`, the Potency [1] was “inactive” and the Potency [2] was “inactive”.
With `O=C1NS(=O)(=O)C(c2ccccc2)C1c1ccccc1` (stereo not drawn) the Potency [1] was “inactive” and the Potency [2] was “inactive”.
`COc1ccc(-c2ccc(Nc3nc(-c4ccncc4)nc4ccccc34)cc2F)cc1F` was tested, and the Potency [1] was “inactive” and the Potency [2] was “inactive”.
`Fc1ccc(-c2nnc(CCCCSc3nnc(-c4cccc5ccccc45)o3)o2)cc1` was tested, and the Potency [1] was “inactive” and the Potency [2] was “inactive”.
For `COc1ccc(-c2nnc3n2N=C(c2ccc(OC)c(OC)c2)CS3)c(OC)c1`, the Potency [1] was “inactive” and the Potency [2] was “inactive”.
`O=C(Nc1ccccc1)C1CCN(c2ncc(-c3ccc4c(c3)OCCCO4)s2)CC1` was tested, and the Potency [1] was “inactive” and the Potency [2] was “inactive”.
With `O=C1c2ccccc2C(=O)N1c1ccccn1` the Potency [1] was “inactive” and the Potency [2] was “inactive”.
In the case of `COc1ccc(C)cc1NC(=O)C(OC(=O)CNC(=O)c1ccccc1)c1ccccc1` (stereo not drawn), the Potency [1] is reported as “inactive” and the Potency [2] is reported as “inactive”.
In the case of `COc1ccccc1C(=O)Nc1nc(-c2ccccc2)cs1`, the Potency [1] is reported as “inactive” and the Potency [2] is reported as “inactive”.
`O=C(CNC(=O)c1ccc([N+](=O)[O-])cc1)OC(C(=O)Nc1cc(C(F)(F)F)ccc1Cl)c1ccccc1` (stereo not drawn) was tested, and the Potency [1] was “inactive” and the Potency [2] was “inactive”.
In the case of `CC(=O)NC(c1cc(F)c2cccnc2c1O)C(C)C` (stereo not drawn), the Potency [1] is reported as “inactive” and the Potency [2] is reported as “inactive”.
`O=[S+]([O-])(Nc1ccccc1)c1ccc(NCc2cccc(C(F)(F)F)c2Cl)cc1` was tested, and the Potency [1] was “inactive” and the Potency [2] was “inactive”.
In the case of `C=C[C@H]1CN2CC[C@H]1C[C@@H]2C(O)c1ccnc2ccc(OC)cc12` (stereo partly drawn), the Potency [1] is reported as “inactive” and the Potency [2] is reported as “inactive”.
With `CC(C)(C)c1ccc(CSc2nc3ncc(Br)cc3[nH]2)cc1` the Potency [1] was “inactive” and the Potency [2] was “inactive”.
`OCc1ccc(-c2ccc3ncnc(NCc4ncc[nH]4)c3c2)o1` was tested, and the Potency [1] was “inactive” and the Potency [2] was “inactive”.
In the case of `O=C(Nc1ccc(Cl)c(S(=O)(=O)N2CCOCC2)c1)c1ccc(S(=O)(=O)N2CCOCC2)cc1`, the Potency [1] is reported as “inactive” and the Potency [2] is reported as “inactive”.
For `Cc1cccc(CNc2ncnc3ccc(-c4ccc5c(c4)OCCO5)cc23)c1`, the Potency [1] was “inactive” and the Potency [2] was “inactive”.
For `Cc1ccc(-c2cc(C(=O)NCc3ccccc3)c3ccccc3n2)cc1C`, the Potency [1] was “inactive” and the Potency [2] was “inactive”.
For `CCCn1c(-c2ccc(F)cc2)nc2c(NCCCN(CC)CC)nc(C)nc21`, the Potency [1] was “inactive” and the Potency [2] was “inactive”.
`CC(C)(C)OC(=O)NCC(=O)NNC(=O)c1cc2ccccc2[nH]1` was tested, and the Potency [1] was “inactive” and the Potency [2] was “inactive”.
In the case of `Fc1ccc(-c2nc(-c3ccncc3)nc3ccccc23)cc1F`, the Potency [1] is reported as “inactive” and the Potency [2] is reported as “inactive”.
With `S=C(Nc1ccc(Cl)c(Cl)c1)Nc1nnc(-c2ccncc2)s1` the Potency [1] was “inactive” and the Potency [2] was “inactive”.
In the case of `CCCCNc1nc(C)nc2c1nc(-c1ccccc1)n2CCN(C)C`, the Potency [1] is reported as “inactive” and the Potency [2] is reported as “inactive”.
In the case of `CS(=O)(=O)c1ccccc1-c1csc(N2CCC(C(N)=O)CC2)n1`, the Potency [1] is reported as “inactive” and the Potency [2] is reported as “inactive”.
In the case of `O=C(Nc1ccc(Cl)c(Cl)c1)Nc1ncc(-c2ccncc2)s1`, the Potency [1] is reported as “inactive” and the Potency [2] is reported as “inactive”.
In the case of `FC(F)(F)c1cc(-c2ccc(CNc3nc(-c4ccccc4C(F)(F)F)nc4ccccc34)cc2)ccc1Cl`, the Potency [1] is reported as “inactive” and the Potency [2] is reported as “inactive”.
`Cc1cnc(-c2ccccc2C(C)C)nc1NCc1ccc(-c2cccnc2)cc1` was tested, and the Potency [1] was “inactive” and the Potency [2] was “inactive”.
In the case of `CC(OC(=O)c1ccc(S(C)(=O)=O)c([N+](=O)[O-])c1)C(=O)NC1C2CC3CC(C2)CC1C3` (stereo not drawn), the Potency [1] is reported as “inactive” and the Potency [2] is reported as “inactive”.
With `CC(C)CC(O)C(=O)Nc1cc(C(F)(F)F)ccc1Cl` (stereo not drawn) the Potency [1] was “inactive” and the Potency [2] was “inactive”.
In the case of `COc1cccc(C2N=C(Nc3nc4ccccc4o3)NC3=C2C(=O)CCC3)c1` (stereo not drawn), the Potency [1] is reported as “inactive” and the Potency [2] is reported as “inactive”.
For `Fc1cc(Nc2nc(-c3ccncc3)nc3ccccc23)ccc1-c1cccnc1`, the Potency [1] was “inactive” and the Potency [2] was “inactive”.
